From PubChem BioAssay
Most compounds without a hit are left out; they make up all but 12% or so of the library.
Lassa entry inh: blocks Lassa virus binding to or entry into cells | Lassa virus pseudotype entry inhibition, cell reporter | 300,000 tested, 1.2% active | AID 540256 | Potency, µM (doses to about 37.9 µM), for the others: at the top dose activity change, negative = inhibition, usual class: inhibitors; calls by dose curve; tested in HEK293 cells; also: potency is read from the fitted curve at half-maximal effect; % is scaled to controls: 0 for no effect and ±100 for the full control effect; nearly all actives have a fitted effect of over 50% in size
MARV entry inh: inhibitors of Marburg virus binding or cell entry | 300,000 tested, 1.8% active | Marburg virus pseudotyped entry inhibition, cell reporter | Potency, µM (titrated, usually from 37.8 µM), for inactives: top-dose activity change, negative = inhibition, hits mostly inhibitors | AID 540276; calls by dose curve; tested in HEK293 cells; also: potency is read from the fitted curve at half-maximal effect; % is scaled to controls: 0 for no effect and ±100 for the full control effect
Cycloheximide cs: affects cycloheximide protein synthesis inhibition readout, counter-screen | cell reporter, cycloheximide protein synthesis inhibition counterscreen | max response, % | 300,000 tested, 12% active | AID 2314; in the data active = max response mostly above about 13%, no sharp cut-off; inactive = mostly below about 14%; also: read at 38.3 µM for the half of the compounds with a filed dose; 0% is about no effect
Shiga toxin inh: blocks Shiga toxin action in Vero cells; inhibition, % at 38.7 µM; 290,000 tested, 9.2% active; Vero cells, Shiga toxin protein synthesis inhibition reporter; in the data active = inhibition mostly above about 28%, no sharp cut-off; inactive = mostly below about 43%; also: 0% is about no effect
* = called active by the depositor; [ ] = dose if it differs, or a comment.

`COc1ccccc1N1CCN(C(=O)/C=C/c2cccs2)CC1` gave Lassa entry inh inconclusive, MARV entry inh inconclusive, Cycloheximide cs 17.5* and Shiga toxin inh 54.2*.
`Nc1[nH]c(N=NC(=O)c2ccccc2O)c2ccccc12` gave Lassa entry inh inconclusive, MARV entry inh inconclusive, Cycloheximide cs 58.4* and Shiga toxin inh 81.3*.
CCN(CC)CCNCC(=O)Nc1ccc(Cl)cc1C(=O)c1ccccc1 was read as Lassa entry inh 1.9%, MARV entry inh -21.3%, Cycloheximide cs -2.9 and Shiga toxin inh -3.5.
Screening COc1ccc(-c2nc(CN3CCC(C(=O)NCC4CCCO4)CC3)c(C)o2)cc1OC (centres undefined) returned Lassa entry inh 18.7%[46.1 µM], MARV entry inh -0.4%[46.1 µM], Cycloheximide cs -0.9 and Shiga toxin inh -7.4.
O=C(/C=C/c1ccc2c(c1)OCO2)N1CCOCC1 was read as Lassa entry inh 2.4%, MARV entry inh 7.9%, Cycloheximide cs 26.3* and Shiga toxin inh 66.8*.
Screening CC1CCC2(CC1)NC(=O)N(CC(=O)NC(=O)Nc1ccc3c(c1)OCCO3)C2=O (centres undefined) returned Lassa entry inh -20.4%, MARV entry inh -1.6%[46.1 µM], Cycloheximide cs 1.0 and Shiga toxin inh -2.1.
CCOc1ccc(NC(=O)N2CCC(N3CCCCC3)CC2)cc1 was read as Lassa entry inh 19.7%[46.1 µM] and MARV entry inh inconclusive.
`COC(=O)N/N=C\c1ccccc1OC/C=C/c1ccccc1` gave Lassa entry inh inconclusive, MARV entry inh inconclusive, Cycloheximide cs 31.5* and Shiga toxin inh 38.5.
Screening C[N+](C)=C1SCC(C)(/C=N/O)S1 (centres undefined) returned Lassa entry inh inconclusive, MARV entry inh 3.8%, Cycloheximide cs -0.6 and Shiga toxin inh -21.6.
O=C(N/N=C/c1ccc(Sc2ccccn2)o1)c1cccc([N+](=O)[O-])c1 was read as Lassa entry inh 9.9%, MARV entry inh -1.3%, Cycloheximide cs -0.8 and Shiga toxin inh 8.0.
Screening O=C(Nc1ccc2c(c1)OCCO2)c1ccc(NC(=O)C2CCCO2)cc1 (centres undefined) returned Lassa entry inh inconclusive, MARV entry inh -9.5%, Cycloheximide cs 23.3* and Shiga toxin inh 21.3.
O=C(NC1CCCCC1)c1ccc2c(c1)OCO2 was read as Lassa entry inh 3.5%[46.1 µM], MARV entry inh inconclusive, Cycloheximide cs 25.5* and Shiga toxin inh 84.4*.
For O=C(OCCNc1ccc(C(F)(F)F)cc1[N+](=O)[O-])c1cc2ccccc2oc1=O the results were Lassa entry inh 4.0%[46.1 µM], MARV entry inh 13.8%[46.1 µM], Cycloheximide cs 17.9* and Shiga toxin inh 2.0.
Cc1ccc(C(=O)NC(=S)Nc2cccnc2Cl)cc1 was read as Lassa entry inh inconclusive, MARV entry inh inconclusive, Cycloheximide cs 46.7* and Shiga toxin inh 90.8*.
COc1cc(NS(C)(=O)=O)ccc1Nc1c2ccccc2nc2ccccc12 was read as Lassa entry inh 0.58µM* and MARV entry inh 0.731µM*.
CNc1c(NS(=O)(=O)c2ccc(OC)c(Cl)c2)c(=O)oc2ccccc12 was read as Lassa entry inh -27.1%[46.1 µM], MARV entry inh inconclusive, Cycloheximide cs 9.4 and Shiga toxin inh 15.2.
`CC(/C=C/c1ccccc1)=N\NC(=O)CNC(=O)c1ccccc1Cl` gave Lassa entry inh -0.3%, MARV entry inh 2.7%, Cycloheximide cs 10.1* and Shiga toxin inh -11.5.
CCOc1cc(/C=C/c2ccc3cccc([N+](=O)[O-])c3n2)ccc1OCC(=O)N(C)C was read as MARV entry inh inconclusive, Cycloheximide cs 3.0 and Shiga toxin inh 10.2.
`CC(=O)c1sc(-c2cccc(Cl)c2)nc1C` gave Cycloheximide cs 19.5* and Shiga toxin inh 48.5.
For N/C(=N\NC(=O)c1cccs1)c1cc2cc(Cl)ccc2oc1=O the results were Cycloheximide cs 36.0* and Shiga toxin inh 48.8*.
`COc1ccc(N2CCN(Cc3nc(N)nc(Nc4ccccc4OC)n3)CC2)cc1` gave Lassa entry inh inconclusive, MARV entry inh 18.3µM*, Cycloheximide cs -3.6 and Shiga toxin inh 22.1.
For C=CCn1c(COc2ccccc2F)nnc1SCC(=O)NC(=O)NCc1ccco1 the results were Lassa entry inh 6.3%, MARV entry inh 21.0%, Cycloheximide cs -3.7 and Shiga toxin inh -18.9.
`Cc1cc(O)c2c(C)c(CC(=O)N3CCCCC3)c(=O)oc2c1` gave Lassa entry inh inconclusive and MARV entry inh 14.6%[46.1 µM].
CC(C)c1ccc(NC(=O)Cn2cccc2C2=NC(c3ccccc3)CO2)cc1 (centres undefined) was read as Lassa entry inh -13.4%, MARV entry inh 2.7%, Cycloheximide cs 3.0 and Shiga toxin inh 7.1.
COc1ccc(-c2nc(C#N)c(NCc3ccccc3Cl)o2)cc1 was read as Lassa entry inh 18.9%, MARV entry inh inconclusive, Cycloheximide cs 21.1 and Shiga toxin inh 11.2.
`CCN(CC)c1ccc(-n2nc3cc(C)c(NC(=O)c4ccccc4F)cc3n2)cc1` gave Lassa entry inh 10.8%[46.1 µM] and MARV entry inh 4.8%[46.1 µM].
`Cc1nc(SCC(=O)N2c3ccccc3Sc3ccccc32)n[nH]1` gave Lassa entry inh -6.7%, MARV entry inh -0.3%[46.1 µM], Cycloheximide cs -6.1 and Shiga toxin inh -9.7.
Screening Cn1nc(-c2ccccc2)cc1NC(=O)Nc1ccccc1F returned Lassa entry inh 2.8%, MARV entry inh -3.0%[14.2 µM], Cycloheximide cs 36.3* and Shiga toxin inh 57.4.
Screening O=C(CSC(=S)N1CCSCC1)c1ccccc1 returned Lassa entry inh -29.9%, MARV entry inh inconclusive, Cycloheximide cs 26.8* and Shiga toxin inh 93.1*.
O=C(Cn1cc(SCc2cccc(F)c2)c2ccccc21)N1CCCC1 was read as Lassa entry inh 11.5%[46.1 µM].
C=CCn1c(NCc2ccc(OC)cc2)nc2ccccc21 was read as Lassa entry inh 15.0%[46.1 µM], MARV entry inh inconclusive, Cycloheximide cs 18.5* and Shiga toxin inh 39.9*.
For O=C(Cc1ncc(C(F)(F)F)cc1Cl)NNc1cccc(F)n1 the results were Cycloheximide cs -6.4 and Shiga toxin inh -13.0.
For CCOc1ccc(CNC(=O)CCC(=O)N2CC3CCCN3c3ccccc32)cc1 (centres undefined) the results were Lassa entry inh 15.1%[46.1 µM].
`Nc1nnc(SCc2coc(-c3ccc(Cl)cc3)n2)s1` gave Lassa entry inh -16.1%, MARV entry inh inconclusive, Cycloheximide cs 38.7* and Shiga toxin inh 64.2*.
For CCn1ncc(Br)c1C(=O)Nc1ccc(C(=O)OC(C)C)cc1 the results were Lassa entry inh inconclusive, MARV entry inh inconclusive, Cycloheximide cs 26.9* and Shiga toxin inh 42.4.
CN(CC(=O)NCc1cccnc1)S(=O)(=O)c1ccccc1 was read as Cycloheximide cs -0.4 and Shiga toxin inh -14.6.
Screening COc1ccc(NC(=S)Nc2cc(C)cc(C)n2)cc1OC returned Lassa entry inh 9.8%, MARV entry inh 24.9%, Cycloheximide cs 20.7* and Shiga toxin inh 24.5.
`COc1ccc(CNC(=O)N2CCc3ccccc3C2)cc1Cl` gave Lassa entry inh -15.9%[46.1 µM], MARV entry inh -16.8%[46.1 µM], Cycloheximide cs 13.7* and Shiga toxin inh -1.1.
For O=C(O)CCSc1nnc(SCC(=O)NCC(F)(F)F)s1 the results were Lassa entry inh 1.8%, MARV entry inh 16.1%, Cycloheximide cs -0.8 and Shiga toxin inh -6.5.
For O=c1[nH]cnc2scc(C3COc4ccccc4O3)c12 (centres undefined) the results were Lassa entry inh 5.4%, MARV entry inh inconclusive, Cycloheximide cs 13.8* and Shiga toxin inh -3.4.
Screening CCOc1ccc(-c2n[nH]c(=S)o2)cc1 returned MARV entry inh inconclusive, Cycloheximide cs 20.5* and Shiga toxin inh 19.0.
